Screening data: PubChem, National Center for Advancing Translational Sciences (NCATS)
HT1080 IDH1KD tx: HT-1080 IDH1 knockdown cell toxicity (counter line); HT-1080 IDH1 knockdown viability, ATP luminescence, 48 h; Potency, µM (highest dose often 46.1 µM), inactives show at the highest dose activity, negative = toxicity, most hits filed as cytotoxic; 360,000 tested, 2% active;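 further: potency means the concentration at half of the fitted maximal effect; 0% = DMSO wells and -100% = cell-free medium wells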
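CellTiter-Glo luminescence after 48 h compound exposure at 37 degrees C of IDH1-knockdown HT-1080 cells in 5% FBS RPMI. %Activity scaled between DMSO wells and cell-free media wells, with curves fitted and assigned curve classes.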
DT40 TDP1 no CPT: qHTS for Inhibitors of human tyrosyl-DNA phosphodiesterase 1 (TDP1): qHTS in cells in absence of CPT; DT40 Tdp1-/- hTDP1 cells, no CPT, ATP luminescence, 48 h; Potency, µM (top dose mostly 46.2 µM), without a hit: top-dose activity change, negative = growth inhibition, hits mostly inhibitors; 420,000 tested, 15% active; further: potency means the concentration at half of the fitted maximal effect; nearly all actives have a fitted effect of over 55% in size
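Growth of hTDP1-complemented DT40 Tdp1-knockout cells is measured by ATP luminescence after at least 48 hr compound exposure at 37 °C, with DMSO substituting for the 20 nM CPT used in the parallel screen.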
ELG1 repair inh: ELG1-dependent DNA repair inhibition; 330,000 tested, 2.3% active; HEK293T ELG1-luciferase reporter, luminescence, 16 h; DNA damage induced by 5-fluorouridine; AID 504467; Potency, µM (series often up to 46.1 µM), without a hit: at the highest dose activity change, negative = inhibition, most hits filed as inhibitors; further: potency means the concentration at half of the fitted maximal effect; nearly all actives have a fitted effect of over 55% in size
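Cells (2,000 per well) received 5-fluorouridine plus test compound or DMSO and were incubated 16 hr at 37 °C, 5% CO2. Luciferase activity was read by luminescence 30 min after ONE-Glo addition; signal suppression marked inhibition of damage-induced ELG1 function.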
IL1B secr inh: blocks inflammasome-driven IL-1 beta release | AID 743279 | 360,000 tested, 4.7% active | activity change, % at 57.5 µM | THP-1 LPS/ATP IL-1B secretion, AlphaLISA, 16 h; active compounds read low; in the data active means activity change below about -50%; inconclusive means mostly about -30% to -49%
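Secreted IL-1B measured by AlphaLISA bead assay after 16 h compound exposure of THP-1 cells; compounds (final up to 57.5 uM) added 1 h before LPS (250 ng/mL) and ATP (1.25 mM) stimulation; lower signal means less secretion.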
TDP1 cell CPT: DT40-hTDP1 cell growth loss with CPT; chicken DT40 Tdp1-/-;hTDP1 cells + 20 nM CPT, ATP luminescence, 48 h; Potency, µM (titrated, usually from 46.2 µM), without a hit: at the highest dose activity change, negative = growth inhibition, actives largely listed as inhibitors; 420,000 tested, 12% active; AID 686979; further: potency means the concentration at half of the fitted maximal effect; nearly all actives have a fitted effect of over 55% in size
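Chicken DT40 Tdp1-/- cells stably complemented with human TDP1 were seeded at 400 cells/well in medium containing 20 nM camptothecin, exposed to pin-transferred compounds, and grown at 37 °C for at least 48 hr. Viability was read as ATP luminescence.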
HT1080NT lethal: kills 2HG-producing HT-1080-NT fibrosarcoma cells | HT-1080-NT fibrosarcoma viability, CellTiter-Glo ATP luminescence, 48 h | 360,000 tested, 1.6% active | Potency, µM (titrated, usually from 46.1 µM), for inactives: at the top dose activity, negative = less viability, hits mostly cytotoxic | AID 686970;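 further: NT is the 2HG producing partner of a matched IDH1 knockdown line; potency means the concentration at half of the fitted maximal effect; 0% = DMSO-treated cells and -100% = media-only wells without cells; nearly all actives have a fitted effect of over 55% in size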
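Luminescent CellTiter-Glo readout after 48 hours of compound exposure at 37 degrees C defined viability of HT-1080-NT cells. Activity was normalized to DMSO wells and cell-free media wells; concentration-response curves were fitted and assigned curve classes.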
Starred values were filed as active, the others as inactive; ? = inconclusive; / = no result shown. Hits are enriched below; roughly 19% of the tested compounds scored in any of these assays. Unless noted, the call rests on the fitted dose curve; in most records, active means well fitted curve in the direction sought with a large enough effect; inconclusive means small, poorly fitted or top-dose-only effect, or another doubt; inactive means no such curve, though single readings can be large; an effect the other way counts as inactive or inconclusive. Unless noted, on the % scale 0 is the no-effect control and ±100 the full control effect.

SMILES	HT1080 IDH1KD tx	DT40 TDP1 no CPT	ELG1 repair inh	IL1B secr inh	TDP1 cell CPT	HT1080NT lethal
COC(=O)c1cc(S(=O)(=O)Nc2cccc(-c3ccno3)c2)c[nH]1	-5%	7.3µM*	/	26	12µM*	2%
CC1CCCN(C(=O)CCS(=O)(=O)c2ccc3c(c2)NC(=O)C(C)S3)C1 (centres undefined)	-1%	?	6%	20	?	-4%
CC(C)(C)OC(=O)C[C@H]1C/C=C\C[C@H](CC(=O)N[C@H](CO)Cc2ccccc2)C(=O)N[C@H](C(C)(C)C)COC1=O	1%	?	-23%	-5	?	28%
CC(=O)N(C)c1ccc(NC(=O)Nc2ccc(Cl)cc2)cc1	0%	18µM*	/	-25	?	-2%
Cn1c(=O)c2c(SCC(=O)NCc3ccco3)nc(-c3ccccc3Cl)nc2n(C)c1=O	0%	23µM*	1%	3	?	-1%
CCN(c1ccccc1)c1ncnc2c1cnn2-c1ccc(C)cc1C	/	9.2µM*	/	/	9.2µM*	/
COCCCNC(=O)c1c(NC(=O)c2nc(S(C)(=O)=O)ncc2Cl)sc2c1CCCC2	/	0.73µM*	/	/	1µM*	/
COC(=O)/C(C#N)=C/c1c(N2CCN(c3cccc(Cl)c3)CC2)nc2c(C)cccn2c1=O	5%	?	?	50	?	0%
CC1(C(=O)NCc2ccccc2)Cc2c(-c3ccccc3)ccnc2O1 (centres undefined)	?	4.1µM*	/	0	?	?
CN(C)C(=O)/C(=C/c1ccc(-c2cccc([N+](=O)[O-])c2)o1)NC(=O)c1ccccc1	-28%	?	?	?	?	-22%
O=C(Nc1ccccc1)N1CCN(c2ccc(F)cc2)CC1	16%	?	13%	?	?	25%
COC(=O)C1CC23C=CCN4CCC5(c6ccccc6NC15C2C)C43 (centres undefined)	0.73µM*	1.3µM*	?	38	1µM*	0.58µM*
C=CCOc1ccc(C2NC(=S)NC(C)=C2C(=O)c2ccccc2)cc1OC (centres undefined)	-4%	?	-2%	11	?	-8%
CCCN(CCC)C(=O)c1cc([N+](=O)[O-])cc2c1-c1ccc([N+](=O)[O-])cc1C2=C(C#N)C#N	8%	2.9µM*	-23%	0	5.2µM*	16%
CCOc1ccc2nc(N3CCCC(C(=O)N4CCN(CC)CC4)C3)sc2c1 (centres undefined)	-17%	-22%	?	-2	-4%	-2%
Cc1cccc(NS(=O)(=O)c2cccc(C(=O)NCC(c3ccco3)N(C)C)c2)c1 (centres undefined)	-1%	?	1%	-6	-5%	1%
CC(C)(CC(=O)O)CC(=O)N1CCN(c2cc(C(F)(F)F)nc3ccccc23)CC1	0%	2%	9%	9	-5%	3%
CCCCN(C)C(=O)c1sc(=O)n(Cc2ccccc2C#N)c1C	2%	?	/	-7	13µM*	10%
CC12CCC(C(=O)N3CCC(Cc4ccccc4)CC3)(C(=O)C1=O)C2(C)C (centres undefined)	-1%	?	?	-102*	11%	-18%
CCOc1ccc(N(C)C(=O)CCc2nnc3ccc(NCc4ccco4)nn23)cc1	6%	?	?	28	?	-3%
COc1ccc(C2CCCCCN2C(=O)C2CCN(S(=O)(=O)c3ccc(C)cc3)CC2)cc1 (centres undefined)	0%	?	/	1	?	9%
COc1ccc(S(=O)(=O)NCCc2csc(-c3ccc(F)cc3)n2)cc1	/	15µM*	/	/	12µM*	/
Nc1c(-c2cccc(Cl)c2)cnn1-c1cccc(C(F)(F)F)c1	-28%	16µM*	0%	-61*	?	?
CCOc1ccc(C(=O)OCC(=O)N(Cc2ccccc2)Cc2ccccc2)cc1OC	-9%	?	?	-4	21µM*	-12%
COc1ccc(OC)c(NC(=O)c2cccc(N3C(=O)C4C5CCC(C5)C4C3=O)c2)c1 (centres undefined)	-10%	16µM*	?	0	23µM*	-18%
SMILES	HT1080 IDH1KD tx	DT40 TDP1 no CPT	ELG1 repair inh	IL1B secr inh	TDP1 cell CPT	HT1080NT lethal
NC(=O)C1CCN(c2ccc3c(c2)S(=O)(=O)c2ccccc2C3=O)CC1	3%	-3%	/	-4	?	7%
CCCOc1ccccc1OCC(=O)Nc1ccc(S(=O)(=O)N2CCCC2)cc1	1%	16µM*	?	1	?	-9%
COc1cc(-c2noc(-c3ccc(N4CCOCC4)c([N+](=O)[O-])c3)n2)cc(OC)c1OC	/	5.2µM*	/	/	?	/
Cc1cc(C)cc(Cn2c(C)c(C(=O)N(C)Cc3ccc(F)cc3)sc2=O)c1	?	?	/	-28	?	-26%
COc1ccc(OC)c(NC(=O)N2CC3CCCN3c3ccccc32)c1 (centres undefined)	/	23µM*	/	/	?	/
CCOC(=O)N1CCN(C(=O)c2ccc(Cl)c(NC(=O)c3cccs3)c2)CC1	6%	-22%	-29%	-19	-19%	9%
Cc1c(C(=O)NCc2ccccc2Cl)sc2ncnc(N(C)C3CCCCC3)c12	/	18µM*	/	/	?	/
Cc1ccc(OCC(=O)NC2CCSc3ccccc32)cc1 (centres undefined)	-1%	-25%	?	-3	-13%	-7%
CC(C)(C(=O)O)c1ccc(C(O)CCCN2CCC(C(O)(c3ccccc3)c3ccccc3)CC2)cc1 (centres undefined)	-5%	0%	-15%	31	26%	14%
CCOC(=O)c1c(O)c(Cl)c(C)[nH]c1=O	16%	-13%	0%	4	?	14%
CN1C(=O)c2ccccc2CC12c1ccccc1C(=O)N2C (centres undefined)	8%	?	/	10	-1%	6%
O=C(NC1CCCCCC1)c1ccc(Br)o1	-5%	-2%	?	12	3%	-3%
CC1CCCN(S(=O)(=O)c2cc(C(=O)NCCc3ccc(S(N)(=O)=O)cc3)ccc2Cl)C1 (centres undefined)	-15%	?	/	-22	?	-17%
COC(=O)c1c(N2C(=O)[C@H]3[C@@H](C2=O)[C@]2(C(=O)Nc4c2ccc(C)c4C)N2CCC[C@@H]32)sc(C)c1C	-21%	16µM*	6.5µM*	-10	18µM*	-18%
C#CCOCCOCCOCCNc1nc(N2CCN(C(=O)Cn3cc(CCO)nn3)CC2)nc(N2CCN(C(=O)Cn3cc(CCCCN)nn3)CC2)n1	7%	38%	/	21	7%	10%
CCCn1c(CC)nc([N+](=O)[O-])c1Sc1ccc(C)cc1	-29%	-29%	?	-68*	-2%	-12%
